# Laboratory results published in PubChem BioAssay (NCI).
# About 79,000 compounds went through this panel and 15% of them were active in at least one assay; those are over-represented in the sample as a whole. Values without a mark were called inactive. Active and inactive are the calls of the source. Cut-off read from the data, not from the text of the source: active = growth inhibition above about 70%; inactive = the rest.
# What was measured:
# [1] = NCI Yeast Anticancer Drug Screen. Data for the rad52 strain (AID 147);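 note: 0% = growth of vehicle-treated control cultures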; details: S. cerevisiae rad52 mutant growth inhibition, stronger effect = higher value
# Procedure, shortened: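 Genetically altered yeast (DNA damage repair defect) treated with compound; inhibition calculated relative to vehicle.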
# [2] = NCI Yeast Anticancer Drug Screen. Data for the wt1 strain (AID 149);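 note: 0% = growth of vehicle-treated wt1 cultures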; details: S. cerevisiae wt1 strain (SPY 50644) growth inhibition, stronger effect = higher value
# Procedure, shortened: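 Using yeast strain wt1, compound-induced growth inhibition was determined against vehicle-treated cultures.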
# [3] = NCI Yeast Anticancer Drug Screen. Data for the rad50EPP+ strain (AID 151);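 note: 0% = growth of vehicle-treated control cultures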; details: S. cerevisiae rad50 mutant strain, stronger effect = higher value
# Procedure, shortened: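 Strain rad50EPP+; compound exposure; % growth inhibition vs vehicle.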
# [4] = NCI Yeast Anticancer Drug Screen. Data for the mgt1 strain (AID 153); details: S. cerevisiae mgt1 mutant growth inhibition, stronger effect = higher value
# Procedure, shortened: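 Read-out: yeast growth inhibition vs vehicle control. Strain mgt1, drawn from a panel altered in DNA damage repair or cell cycle control.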
# [5] = NCI Yeast Anticancer Drug Screen. Data for the rad50 strain (AID 155);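 note: 0% = growth of vehicle-only cultures of the same strain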; details: S. cerevisiae rad50 strain growth inhibition, stronger effect = higher value
# Procedure, shortened: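 Relative growth inhibition (compound vs vehicle) was measured in yeast with a defined repair-gene alteration.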
# [6] = NCI Yeast Anticancer Drug Screen. Data for the mec2-1 strain (AID 157); details: S. cerevisiae mec2-1 strain, stronger effect = higher value
# Procedure, shortened: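 Cells of the genetically defined mec2-1 yeast strain are incubated with test compound. Inhibition of growth is calculated against vehicle-treated controls.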
# [7] = NCI Yeast Anticancer Drug Screen. Data for the rad14 strain (AID 159);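 note: 0% = growth of vehicle-treated control cultures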; details: S. cerevisiae rad14 strain growth inhibition, stronger effect = higher value
# Procedure, shortened: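 Screen for anticancer potential: a yeast strain altered in DNA damage repair is grown with compound, and reduced growth is quantified against vehicle controls.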
# [8] = NCI Yeast Anticancer Drug Screen. Data for the sgs1 mgt1 strain (AID 161);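 note: 0% = growth of cultures given vehicle only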; details: S. cerevisiae sgs1 mgt1 strain, stronger effect = higher value
# Procedure, shortened: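 Read-out: growth inhibition vs vehicle controls. Cells: mutant yeast strain deficient in DNA damage repair.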
# [9] = NCI Yeast Anticancer Drug Screen. Data for the CLN2oe strain (AID 163);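 note: 0% = growth of vehicle-only control cultures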; details: S. cerevisiae CLN2oe strain, stronger effect = higher value
# Procedure, shortened: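 Strain altered in cell-cycle control, incubated with compound; growth compared to solvent-treated controls.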
# [10] = NCI Yeast Anticancer Drug Screen. Data for the cln2 rad14 strain (AID 165);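 note: 0% = growth equal to vehicle treated cultures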; details: S. cerevisiae cln2 rad14 strain, stronger effect = higher value
# Procedure, shortened: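 The screen exposed genetically defined yeast (cln2 rad14) to test compounds and scored growth inhibition relative to vehicle-treated controls.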
# [11] = NCI Yeast Anticancer Drug Screen. Data for the bub3 strain (AID 167); details: S. cerevisiae bub3 mutant strain, stronger effect = higher value
# Procedure, shortened: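 Screening used yeast with an engineered genetic alteration affecting cell cycle control. Compound-exposed cultures were compared with vehicle cultures, and reduced growth was taken as inhibition.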
# [12] = NCI Yeast Anticancer Drug Screen. Data for the wt2 strain (AID 169);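 note: 0% = growth of vehicle-treated yeast cultures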; details: S. cerevisiae wt2 strain growth inhibition, stronger effect = higher value
# Procedure, shortened: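 Steps: yeast strain treated with compound; growth recorded; inhibition calculated relative to cultures given vehicle alone.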
# [13] = NCI Yeast Anticancer Drug Screen. Data for the mlh1 strain (AID 171);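 note: 0% = growth of vehicle-treated control cultures of the same strain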; details: S. cerevisiae mlh1 strain growth inhibition, stronger effect = higher value
# Procedure, shortened: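 Yeast screen: mutant strain plus compound, growth scored against vehicle control wells.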
# [14] = NCI Yeast Anticancer Drug Screen. Data for the sgs1 strain (AID 173);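 note: 0% = growth of vehicle-only control cultures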; details: S. cerevisiae sgs1 mutant, stronger effect = higher value
# Procedure, shortened: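 Inhibition of yeast growth served as the measure. The mutant strain was treated with each compound, and growth was normalised to cultures receiving vehicle alone.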
# [15] = NCI Yeast Anticancer Drug Screen. Data for the mlh1 rad18 strain (AID 175); details: S. cerevisiae mlh1 rad18 strain growth inhibition, stronger effect = higher value
# Procedure, shortened: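 Compound-treated yeast growth, normalised to vehicle controls. Strain bears defined DNA repair mutations.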
# [16] = NCI Yeast Anticancer Drug Screen. Data for the rad18 strain (AID 177); details: S. cerevisiae rad18 mutant growth inhibition, stronger effect = higher value
# Procedure, shortened: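 Inhibition values reflect reduced yeast growth compared with vehicle-treated controls, using a strain engineered with a DNA damage repair defect.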
# [17] = at 5.0 µM (retest, dose inferred, filed as 0.5)
# [18] = at 50.0 µM (retest, dose inferred, filed as 5.0)
compound,measurement,setting,value
O=C(c1cc(=O)c2ccc(O)cc2o1)c1ccc(Cl)cc1Cl,growth inhibition,[1]; at 1.2 µM,-31%
same,growth inhibition,[1]; at 3.7 µM,-32%
same,growth inhibition,[1]; at 11.0 µM,8%
same,growth inhibition,[1]; at 33.0 µM,90% (active)
same,growth inhibition,[1]; at 100.0 µM,92% (active)
same,growth inhibition,[2]; at 1.2 µM,-6%
same,growth inhibition,[2]; at 3.7 µM,1%
same,growth inhibition,[2]; at 11.0 µM,-2%
same,growth inhibition,[2]; at 33.0 µM,75% (active)
same,growth inhibition,[2]; at 100.0 µM,92% (active)
same,growth inhibition,[3]; at 1.2 µM,-23%
same,growth inhibition,[3]; at 3.7 µM,-7%
same,growth inhibition,[3]; at 11.0 µM,52%
same,growth inhibition,[3]; at 33.0 µM,94% (active)
same,growth inhibition,[3]; at 100.0 µM,96% (active)
same,growth inhibition,[4]; at 1.2 µM,-9%
same,growth inhibition,[4]; at 3.7 µM,-18%
same,growth inhibition,[4]; at 11.0 µM,21%
same,growth inhibition,[4]; at 33.0 µM,89% (active)
same,growth inhibition,[4]; at 100.0 µM,90% (active)
same,growth inhibition,[5]; at 1.2 µM,-11%
same,growth inhibition,[5]; at 3.7 µM,-16%
same,growth inhibition,[5]; [17],23%
same,growth inhibition,[5]; at 11.0 µM,12%
same,growth inhibition,[5]; at 33.0 µM,94% (active)
same,growth inhibition,[5]; [18],95% (active)
same,growth inhibition,[5]; at 50.0 µM,86.5% (active)
same,growth inhibition,[5]; at 100.0 µM,93% (active)
same,growth inhibition,[6]; at 1.2 µM,-27%
same,growth inhibition,[6]; at 3.7 µM,-13%
same,growth inhibition,[6]; [17],-30%
same,growth inhibition,[6]; at 11.0 µM,5%
same,growth inhibition,[6]; at 33.0 µM,80% (active)
same,growth inhibition,[6]; [18],95% (active)
same,growth inhibition,[6]; at 50.0 µM,85.2% (active)
same,growth inhibition,[6]; at 100.0 µM,93% (active)
same,growth inhibition,[7]; at 1.2 µM,2%
same,growth inhibition,[7]; at 3.7 µM,4%
same,growth inhibition,[7]; at 11.0 µM,19%
same,growth inhibition,[7]; at 33.0 µM,76% (active)
same,growth inhibition,[7]; at 100.0 µM,91% (active)
same,growth inhibition,[8]; [17],3%
same,growth inhibition,[8]; [18],92% (active)
same,growth inhibition,[8]; at 50.0 µM,88% (active)
same,growth inhibition,[9]; at 1.2 µM,-23%
same,growth inhibition,[9]; at 3.7 µM,-8%
same,growth inhibition,[9]; at 11.0 µM,23%
same,growth inhibition,[9]; at 33.0 µM,94% (active)
same,growth inhibition,[9]; at 100.0 µM,92% (active)
same,growth inhibition,[10]; [17],13%
same,growth inhibition,[10]; [18],93% (active)
same,growth inhibition,[10]; at 50.0 µM,78.2% (active)
same,growth inhibition,[11]; at 1.2 µM,-16%
same,growth inhibition,[11]; at 3.7 µM,-11%
same,growth inhibition,[11]; [17],23%
same,growth inhibition,[11]; at 11.0 µM,46%
same,growth inhibition,[11]; at 33.0 µM,95% (active)
same,growth inhibition,[11]; [18],97% (active)
same,growth inhibition,[11]; at 50.0 µM,88.5% (active)
same,growth inhibition,[11]; at 100.0 µM,94% (active)
same,growth inhibition,[12]; at 1.2 µM,-4%
same,growth inhibition,[12]; at 3.7 µM,-4%
same,growth inhibition,[12]; at 11.0 µM,0%
same,growth inhibition,[12]; at 33.0 µM,68%
same,growth inhibition,[12]; at 100.0 µM,88% (active)
same,growth inhibition,[13]; at 1.2 µM,-19%
same,growth inhibition,[13]; at 3.7 µM,-7%
same,growth inhibition,[13]; at 11.0 µM,33%
same,growth inhibition,[13]; at 33.0 µM,91% (active)
same,growth inhibition,[13]; at 100.0 µM,92% (active)
same,growth inhibition,[14]; at 1.2 µM,-18%
same,growth inhibition,[14]; at 3.7 µM,-14%
same,growth inhibition,[14]; at 11.0 µM,60%
same,growth inhibition,[14]; at 33.0 µM,95% (active)
same,growth inhibition,[14]; at 100.0 µM,94% (active)
same,growth inhibition,[15]; [17],37%
same,growth inhibition,[15]; [18],96% (active)
same,growth inhibition,[15]; at 50.0 µM,85.5% (active)
same,growth inhibition,[16]; at 1.2 µM,-6%
same,growth inhibition,[16]; at 3.7 µM,-19%
same,growth inhibition,[16]; at 11.0 µM,19%
same,growth inhibition,[16]; at 33.0 µM,94% (active)
same,growth inhibition,[16]; at 100.0 µM,94% (active)
Cc1nc2sc3c(c2c(=O)o1)CCCC3,growth inhibition,[1]; at 1.2 µM,0%
same,growth inhibition,[1]; at 3.7 µM,2%
same,growth inhibition,[1]; at 11.0 µM,1%
same,growth inhibition,[1]; at 33.0 µM,6%
same,growth inhibition,[1]; at 100.0 µM,4%
same,growth inhibition,[2]; at 1.2 µM,-1%
same,growth inhibition,[2]; at 3.7 µM,0%
same,growth inhibition,[2]; at 11.0 µM,1%
same,growth inhibition,[2]; at 33.0 µM,-1%
same,growth inhibition,[2]; at 100.0 µM,2%
same,growth inhibition,[3]; at 1.2 µM,-6%
same,growth inhibition,[3]; at 3.7 µM,-8%
same,growth inhibition,[3]; at 11.0 µM,-10%
same,growth inhibition,[3]; at 33.0 µM,-3%
same,growth inhibition,[3]; at 100.0 µM,-1%
same,growth inhibition,[4]; at 1.2 µM,-1%
same,growth inhibition,[4]; at 3.7 µM,-1%
same,growth inhibition,[4]; at 11.0 µM,18%
same,growth inhibition,[4]; at 33.0 µM,-2%
same,growth inhibition,[4]; at 100.0 µM,7%
same,growth inhibition,[5]; at 1.2 µM,0%
same,growth inhibition,[5]; at 3.7 µM,2%
same,growth inhibition,[5]; [17],18%
same,growth inhibition,[5]; at 11.0 µM,-11%
same,growth inhibition,[5]; at 33.0 µM,7%
same,growth inhibition,[5]; [18],10%
same,growth inhibition,[5]; at 50.0 µM,4.2%
same,growth inhibition,[5]; at 100.0 µM,5%
same,growth inhibition,[6]; at 1.2 µM,2%
same,growth inhibition,[6]; at 3.7 µM,2%
same,growth inhibition,[6]; [17],5%
same,growth inhibition,[6]; at 11.0 µM,2%
same,growth inhibition,[6]; at 33.0 µM,6%
same,growth inhibition,[6]; [18],-4%
same,growth inhibition,[6]; at 50.0 µM,25.3%
same,growth inhibition,[6]; at 100.0 µM,6%
same,growth inhibition,[7]; at 1.2 µM,0%
same,growth inhibition,[7]; at 3.7 µM,-4%
same,growth inhibition,[7]; at 11.0 µM,2%
same,growth inhibition,[7]; at 33.0 µM,13%
same,growth inhibition,[7]; at 100.0 µM,10%
same,growth inhibition,[8]; [17],-6%
same,growth inhibition,[8]; [18],14%
same,growth inhibition,[8]; at 50.0 µM,26.6%
same,growth inhibition,[9]; at 1.2 µM,-1%
same,growth inhibition,[9]; at 3.7 µM,1%
same,growth inhibition,[9]; at 11.0 µM,2%
same,growth inhibition,[9]; at 33.0 µM,6%
same,growth inhibition,[9]; at 100.0 µM,14%
same,growth inhibition,[10]; [17],23%
same,growth inhibition,[10]; [18],3%
same,growth inhibition,[10]; at 50.0 µM,4.5%
same,growth inhibition,[11]; at 1.2 µM,6%
same,growth inhibition,[11]; at 3.7 µM,18%
same,growth inhibition,[11]; [17],30%
same,growth inhibition,[11]; at 11.0 µM,31%
same,growth inhibition,[11]; at 33.0 µM,39%
same,growth inhibition,[11]; [18],51%
same,growth inhibition,[11]; at 50.0 µM,72.9% (active)
same,growth inhibition,[11]; at 100.0 µM,28%
same,growth inhibition,[12]; at 1.2 µM,-1%
same,growth inhibition,[12]; at 3.7 µM,1%
same,growth inhibition,[12]; at 11.0 µM,1%
same,growth inhibition,[12]; at 33.0 µM,3%
same,growth inhibition,[12]; at 100.0 µM,4%
same,growth inhibition,[13]; at 1.2 µM,1%
same,growth inhibition,[13]; at 3.7 µM,-3%
same,growth inhibition,[13]; at 11.0 µM,5%
same,growth inhibition,[13]; at 33.0 µM,2%
same,growth inhibition,[13]; at 100.0 µM,2%
same,growth inhibition,[14]; at 1.2 µM,-2%
same,growth inhibition,[14]; at 3.7 µM,-4%
same,growth inhibition,[14]; at 11.0 µM,-2%
same,growth inhibition,[14]; at 33.0 µM,1%
same,growth inhibition,[14]; at 100.0 µM,2%
same,growth inhibition,[15]; [17],-2%
same,growth inhibition,[15]; [18],-2%
same,growth inhibition,[15]; at 50.0 µM,26%
same,growth inhibition,[16]; at 1.2 µM,-3%
same,growth inhibition,[16]; at 3.7 µM,-3%
same,growth inhibition,[16]; at 11.0 µM,-4%
same,growth inhibition,[16]; at 33.0 µM,-15%
same,growth inhibition,[16]; at 100.0 µM,1%
